Screening results (PubChem BioAssay)
Only some compounds are listed: those with a hit (about 5.2% of all), similar ones and a draw of the others.
SKN-1 block = C. elegans SKN-1 inhibition. C. elegans VP596 Pgst-4::GFP/RFP ratio, acrylamide-induced, 24 h. inhibition, % at 21.8 µM. 0.49% of 360,000 active;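 active = interference check ratio from 0.5 to 1.5 plus GFP to RFP signal ratio inhibition reaching or exceeding a fixed threshold, cut at about 30% in these data, passing the limit was not always enough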
NR3A LBD binder = modulators (binders) of human NR3A ligand-binding domain; AID 1259313; Tm shift relative to glycine control, % at 25 µM; 2.5% of 340,000 active; NR3A LBD differential scanning fluorimetry, Tm shift; 0% = protein alone, 100% = glycine-bound protein;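 active = melting temperature shift of at least 10% of the positive control shift, at one fixed dose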
SMARCA2 act = activators of SMARCA2 function; 1% of 370,000 active; activation, % at 9.1 µM; MG213 cells, MMTV-luciferase reporter, dexamethasone, overnight; in the data active = activation above about 7.8%
Vif inh = HIV Vif inhibition | inhibition, % at 7.49 µM | HEK293T cells, Vif self-association by quenched fluorescence, imaging, 24 h | 0.35% of 340,000 active | AID 602346; in the data active = inhibition above about 50%, passing the limit was not always enough; inconclusive = no clear call, values can overlap the other calls; inactive = below about 31%
esBAF inh = SWI/SNF esBAF complex inhibition; reporter increase, % at 12.5 µM; mouse ES cells, Bmi1-luciferase knock-in reporter, 24 h; 100% = twice the neutral-well signal; 2% of 350,000 active; in the data active = activation above about 40%; inconclusive = no clear call, values can overlap the other calls;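 also: a rise in the Bmi1 reporter signal indicates esBAF inhibition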
NadD inh = blocks S. aureus nicotinate mononucleotide adenylyltransferase; purified NadD enzyme, colorimetric absorbance read-out; inhibition, % at 20 µM; 0.78% of 360,000 active; in the data active = inhibition above about 26%
Hits are given with their value; n = inactive; u = inconclusive; x = no result given.

SMILES | SKN-1 block | NR3A LBD binder | SMARCA2 act | Vif inh | esBAF inh | NadD inh
CCOC(=O)c1c(NC(=O)c2ccc(Cl)cc2)csc1C | n | 18 | n | n | x | n
CCN(CC)c1ccc(NC(=O)/C=C/c2cc(Br)ccc2OC)cc1 | n | n | n | n | n | n
CCOC(=O)Nc1cccc2c1-c1ccc([N+](=O)[O-])cc1C2=O | 40 | n | n | n | x | n
CCSc1nc(O)cc(=O)[nH]1 | n | n | n | n | n | n
Cc1cccc(-c2cc3nc4c(c(N5CCC6(CC5)OCCO6)n3n2)CCCC4)c1 | n | 15 | n | n | 78 | n
C[C@@H]1CN([C@H](C)CO)C(=O)c2cc(NC(=O)Nc3ccc(F)cc3)ccc2O[C@@H](C)CCCCO[C@@H]1CN(C)S(=O)(=O)c1ccc(Cl)cc1 | x | x | x | x | n | x
C[C@@H]1CN([C@@H](C)CO)C(=O)c2cc(NC(=O)CCC(F)(F)F)ccc2O[C@H]1CN(C)Cc1ccc(-c2ccccc2)cc1 | x | x | x | x | n | x
CC1=NN(C(N)=S)C(=O)C1N=Nc1ccc(Cl)cc1 (stereo unspecified) | n | n | n | n | n | n
COc1ccc(C(=O)c2sc3nc(-c4ccc(OC)cc4)ccc3c2N)cc1 | n | n | n | n | x | n
Cc1ccc(-c2nnc(-c3cccc(NC(=O)c4cccs4)c3)o2)cc1 | n | 20 | n | n | n | n
Fc1ccc2cc(-c3ccccc3F)ncc2c1 | n | n | n | n | 63.1 | n
CCc1cc(=O)oc2cc(OC(=O)c3ccco3)ccc12 | n | 476 | n | n | n | n
COc1ccccc1-c1cc(C(=O)NC2CCCC2)no1 | n | n | n | n | 46 | n
CCOC(=O)CNC(=O)c1ccc2[nH]c3c(c2c1)CCCC3 | n | n | n | 72 | n | n
Nn1c(-c2cccs2)nc2sc3c(c2c1=O)CCCC3 | n | n | n | n | n | n
Nc1nnc(SCC(=O)N2CCN(c3cccc(Cl)c3)CC2)n1-c1ccccc1 | 38.4 | n | n | n | n | n
CC(/C=C/c1ccc(N(C)C)cc1)=N\N=C1\NC(=O)CC(C(=O)Nc2ccccc2)S1 (stereo unspecified) | n | n | n | n | x | 49.0
Cc1ccc(NC(=O)COC(=O)c2cc(Cl)ccc2[N+](=O)[O-])cc1 | n | n | n | n | x | n
O=C(Nc1ccc(F)cc1)N1CCCN(c2nccc(C(F)(F)F)n2)CC1 | n | n | n | n | n | n
O=C(O)c1cccc(CSc2nnc(COc3ccccc3)o2)c1 | n | 11 | n | n | n | n
CCn1c(O)c(C=Nc2ccccc2)sc1=S | x | n | n | x | x | x
O=C(c1ccco1)n1c(=S)nc2ccccn21 | n | n | 7.9 | n | x | n
Cc1cc(C(=O)N/N=C/c2ccco2)n[nH]1 | n | n | n | n | x | n
COc1ccc(NC(=O)c2ccc3c(c2)OCO3)cc1Cl | 41 | 26 | n | n | x | n
Cc1cc(C)c(S(=O)(=O)N2CCN(S(=O)(=O)N3CCOCC3)CC2)c(C)c1 | n | n | n | 68 | n | n
SMILES | SKN-1 block | NR3A LBD binder | SMARCA2 act | Vif inh | esBAF inh | NadD inh
CCCN(C)C[C@@H]1Oc2ncc(-c3cccc(C#N)c3)cc2C(=O)N([C@H](C)CO)C[C@H]1C | x | x | x | x | n | x
Cc1nn(-c2ccccc2)c(N2CCCC2)c1/C=N/NC(=O)c1cc(-c2ccccc2)nc2ccccc12 | n | n | n | n | x | n
COCC#Cc1cnc2c(c1)C(=O)N([C@H](C)CO)C[C@@H](C)[C@H](CN(C)Cc1ccc(F)cc1)O2 | x | x | x | x | n | x
CCCN1C[C@@H](C)[C@H](OC)CN(C)C(=O)c2ccc(NC(=O)Nc3ccccc3F)cc2OC[C@@H]1C | x | x | x | x | n | x
CCCOC(=O)c1ccc(NC(=O)COC(=O)C2CCN(c3ccc(C(F)(F)F)cn3)CC2)cc1 | n | 21 | n | u | n | n
CCc1nnc(NS(=O)(=O)c2ccc(NC(=S)NC(=O)/C=C/c3ccc(C(C)C)cc3)cc2)s1 | n | 15 | x | n | n | 69
Nc1ccccc1-c1nc2ccccc2[nH]c1=O | n | n | n | n | 53.0 | n
COc1ccc(Cc2nc3ccc(C(=O)N4CCC(C(N)=O)CC4)cc3o2)cc1 | n | x | n | x | n | n
Cc1ccc(S(=O)(=O)Nc2cccc3c2O[C@H](CN(C)Cc2ccc(C(F)(F)F)cc2)[C@@H](C)CN([C@H](C)CO)C3=O)cc1 | x | x | x | x | n | x
COc1ccccc1C(=O)Nc1ccc2c(c1)C(=O)N(C)[C@H]1CC[C@@H](CC(=O)NCCc3ccncc3)O[C@H]1CO2 | x | x | x | x | n | x
COc1ccc(Nc2nc(-c3ccccc3O)nc3ccccc23)cc1 | n | 34.2 | n | n | n | n
c1ccc(CNc2ncnc3c2cnn3-c2ccccc2)cc1 | n | n | n | n | u | n
CN(C)c1ccc(C(CNS(=O)(=O)c2ccc(F)cc2)c2c[nH]c3ccccc23)cc1 (stereo unspecified) | n | 15.9 | n | n | x | n
COc1cc(C#Cc2ccc3cc(CCO)oc(=O)c3c2)cc(OC)c1 | n | n | n | n | 58 | n
CNC[C@@H]1Oc2cc(-c3ccc(C(=O)N(C)C)cc3)ccc2S(=O)(=O)N([C@H](C)CO)C[C@H]1C | x | x | x | x | n | x
CC(=O)N(C)C[C@H]1Oc2cc(C#CCN(C)C)ccc2S(=O)(=O)N([C@H](C)CO)C[C@@H]1C | x | x | x | x | n | x
Cc1noc(NS(=O)(=O)c2ccc(N/C=C\C(=O)c3ccncc3)cc2)c1C | n | n | n | n | n | n
Cc1ccc(S(=O)(=O)c2cc3cc(Br)ccc3oc2=O)cc1 | n | n | n | n | n | n
CC=Cc1ccc2n(c1=O)C[C@@H]1[C@@H](CO)[C@H](C(=O)Nc3ccc(-c4ccccc4)cc3)N(C)[C@H]21 (mixture of isomers) | x | x | x | x | 61 | x
Cc1nn(C(=O)CCC(=O)NCCc2ccccc2)c2ccccc12 | n | n | n | n | n | n
CCC(C)NC(=O)Cc1c(C)c2cc3c(cc2oc1=O)OC(C)(C)CC3 (stereo unspecified) | n | n | n | n | 67 | n
CN(C)CC(=O)Nc1ccc2c(c1)[C@@H]1C[C@H](CC(=O)NCC3CC3)O[C@H](CO)[C@@H]1O2 | x | x | x | x | n | x
O=C(c1cccc(S(=O)(=O)NCc2ccccc2)c1)N1CCCCC1 | n | n | n | n | n | n
Cc1cccc(-c2nnc(-c3cccc(NC(=O)Cc4cccs4)c3)o2)c1 | n | n | n | n | 80 | n
CNC[C@@H]1OCCCC[C@H](C)Oc2ccc(NS(=O)(=O)c3c(C)noc3C)cc2C(=O)N([C@@H](C)CO)C[C@@H]1C | x | x | x | x | n | x
O=C(Nc1ccccc1)N[C@@H]1CC[C@@H](CCNC(=O)c2ccccc2F)O[C@@H]1CO | x | x | x | x | n | x
